The entries come from a sample that favours hits as a whole.
12-LOX inh = blocks human arachidonate 12S-lipoxygenase; P18054; purified 12hLO, xylenol orange hydroperoxide absorbance; Potency, µM (doses to about 108 µM), actives largely listed as inhibitors; actives 1.1% (n = 580,000); AID 1671190
Target sequence (P18054 whole entry, looked up): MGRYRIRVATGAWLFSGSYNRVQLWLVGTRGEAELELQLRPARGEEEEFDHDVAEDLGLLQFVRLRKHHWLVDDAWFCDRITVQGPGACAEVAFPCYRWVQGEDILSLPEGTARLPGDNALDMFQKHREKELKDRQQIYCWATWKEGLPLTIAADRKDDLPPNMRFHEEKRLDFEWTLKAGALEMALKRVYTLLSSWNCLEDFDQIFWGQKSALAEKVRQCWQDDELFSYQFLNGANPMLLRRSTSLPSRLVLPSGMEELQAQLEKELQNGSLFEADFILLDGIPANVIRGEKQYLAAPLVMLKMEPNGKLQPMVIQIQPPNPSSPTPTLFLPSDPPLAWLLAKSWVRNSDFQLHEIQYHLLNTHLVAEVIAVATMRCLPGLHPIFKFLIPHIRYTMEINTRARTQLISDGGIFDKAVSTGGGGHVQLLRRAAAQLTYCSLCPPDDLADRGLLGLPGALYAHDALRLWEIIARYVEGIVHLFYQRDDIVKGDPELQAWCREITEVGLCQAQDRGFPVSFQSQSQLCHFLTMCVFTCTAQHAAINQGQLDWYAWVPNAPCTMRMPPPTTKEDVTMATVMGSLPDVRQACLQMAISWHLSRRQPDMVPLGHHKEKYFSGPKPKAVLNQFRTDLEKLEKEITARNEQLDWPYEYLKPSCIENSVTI
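Hydroperoxide product was detected by ferrous iron/xylenol orange as the 573 to 405 nm absorbance ratio. Arachidonic acid at 40 uM (final) was turned over for 30 min at room temperature by 150 nM human 12hLO, pH 7.0 Hepes buffer, after 15 min compound preincubation.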
IL-1B inflam inh = inhibitors of inflammasome signaling (IL-1 beta secretion); THP-1 LPS/ATP IL-1B secretion, AlphaLISA, 16 h; hits give low values; activity change, % at 57.5 µM; actives 4.7% (n = 360,000); in the data active = activity change below about -50%; inconclusive = mostly about -30% to -49%
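Secreted IL-1B measured by AlphaLISA bead assay after 16 h compound exposure of THP-1 cells; compounds (final up to 57.5 uM) added 1 h before LPS (250 ng/mL) and ATP (1.25 mM) stimulation; lower signal means less secretion.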
HT1080 IDH1KD tx = kills HT-1080 cells with IDH1 knockdown; actives 2% (n = 360,000); HT-1080 IDH1 knockdown viability, ATP luminescence, 48 h; Potency, µM (top dose mostly 46.1 µM), usual class: cytotoxic; AID 686971
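Luminescent ATP read-out (CellTiter-Glo, 10 min at room temperature) after 48 h compound exposure at 37 °C gave viability of IDH1-knockdown HT-1080 cells. Activity was normalised to DMSO and cell-free wells, then fitted as concentration-response curves.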
HT1080-NT tox = kills 2HG-producing HT-1080-NT fibrosarcoma cells; HT-1080-NT fibrosarcoma viability, CellTiter-Glo ATP luminescence, 48 h; Potency, µM (top dose mostly 46.1 µM), hits mostly cytotoxic; actives 1.6% (n = 360,000);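 also: NT is the 2HG producing partner of a matched IDH1 knockdown line; nearly all actives have a fitted effect of over 55% in size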
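Viability by CellTiter-Glo luminescence after 48 h compound exposure at 37C of HT-1080-NT cells (750/well, RPMI, 5% FBS). % activity scaled between DMSO wells and medium-only wells, then curve-fitted and categorized by curve class.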
DT40 TDP1 no CPT = qHTS for Inhibitors of human tyrosyl-DNA phosphodiesterase 1 (TDP1): qHTS in cells in absence of CPT; AID 686978, 2013; DT40 Tdp1-/- hTDP1 cells, no CPT, ATP luminescence, 48 h; actives 15% (n = 420,000); Potency, µM (highest dose often 46.2 µM), most hits filed as inhibitors; also: nearly all actives have a fitted effect of over 55% in size
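No-CPT arm: Tdp1-/-;hTDP1 DT40 cells (400/well) plus compounds, incubated ≥48 hr at 37 °C. Readout CellTiter-Glo luminescence.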
TDP1 cell CPT = DT40-hTDP1 cell growth loss with CPT | chicken DT40 Tdp1-/-;hTDP1 cells + 20 nM CPT, ATP luminescence, 48 h | Potency, µM (series often up to 46.2 µM), actives largely listed as inhibitors | actives 12% (n = 420,000) | AID 686979; also: nearly all actives have a fitted effect of over 55% in size
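Cell growth measured by CellTiter-Glo luminescence after a minimum 48 h, 37 C compound exposure with 20 nM CPT in Tdp1-knockout DT40 cells stably expressing hTDP1, seeded 400/well; qHTS titration format.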
Hits are given with their value; i = inactive; ? = inconclusive; nt = no result given; [ ] = another dose, or the depositor's remark. Unless noted, calls follow the shape of the dose curve; as a rule, active = well fitted curve in the direction sought with a large enough effect; inconclusive = small, poorly fitted or top-dose-only effect, or another doubt; inactive = no such curve, though single readings can be large; an effect the other way counts as inactive or inconclusive.

SMILES	12-LOX inh	IL-1B inflam inh	HT1080 IDH1KD tx	HT1080-NT tox	DT40 TDP1 no CPT	TDP1 cell CPT
COC1CCOC2(CCN(C(=O)c3cccc(F)c3)CC2)C1 (stereo unspecified)	i	nt	nt	nt	nt	nt
O=C(c1ccc(Oc2ccc(C(F)(F)F)cc2[N+](=O)[O-])cc1)N1CCOCC1	i	i	i	i	15µM	?
CCOC(=O)N1CCC(n2c(SCC(=O)c3ccccc3)nc3ccsc3c2=O)CC1	i	i	i	i	2.9µM	2.6µM
COc1ccc(-c2c(C(F)(F)F)nn(C)c2NC(=O)c2cccnc2)cc1	i	i	i	i	i	i
O=C(c1ccc(Cl)cc1)N1CCn2c(nn(-c3ccc(F)cc3)c2=O)C1	i[6.33 µM]	nt	nt	nt	nt	nt
COc1ccc2c(c1)CCN=C2Cc1ccc(OC)c(OC)c1	?	?	?	i	16.4µM	?
CN(Cc1ccco1)C(=O)c1c[nH]c2ccc(S(=O)(=O)Nc3ccc4c(c3)OCCO4)cc2c1=O	i	i	i	i	i	i
C=CCOc1ccc(/C=N/NC(=O)c2c(C)nc3ccc(Cl)cn23)cc1	i	i	i	i	?	i
O=[S+]1([O-])NC2(CCN(Cc3ccc(F)cc3)C2)COc2ncccc21 (stereo unspecified)	i[6.33 µM]	nt	nt	nt	nt	nt
CCC1SC(C)C/C(=N/NC(N)=O)C1C (stereo unspecified)	i	i	i	i	i	i
CC(=O)CCc1oc2ccc(C)cc2c1-c1ccc(C)o1	?	i	i	i	15µM	12µM
CC(C)Oc1ccc(/C=C/C(=O)NCC2COc3ccccc3O2)cc1 (stereo unspecified)	i	-72.4	i	i	?	i
C(=C\c1ccccc1)/CN1CCN(C(c2cc3ccccc3o2)c2nnnn2Cc2ccccc2)CC1 (stereo unspecified)	i	i	i	i	16µM	?
O=C(Nc1ccccc1)c1ccccc1OCc1ccc(F)cc1	i	i	i	i	i	?
O=C1CC(c2ccccc2)=NN1c1ccccc1	i	-82	i	?	15µM	?
CC(C)Nc1nc(Nc2ccc(C#N)cc2)c2sccc2n1	i	i	i	i	26µM	15µM
CCOc1ccccc1NC(=O)CSc1nncc2ccccc12	i	-84	i	i	i	i
CSc1nsc(SC)c1C(=O)N1CCN(S(=O)(=O)c2ccc(C)cc2)C1C (stereo unspecified)	i	i	i	i	23µM	?
CCN(Cc1cc2cccc(C)c2[nH]c1=O)C(=O)c1ccccc1OC	i	i	i	i	23µM	?
CC(C)(c1nnnn1-c1ccccc1)N1CCOCC1	i	nt	nt	nt	nt	nt
O=[N+]([O-])c1ccc(S(=O)(=O)N2CCN(c3nc(-c4cccs4)nc4ccccc34)CC2)cc1	nt	nt	nt	nt	i	i
Cn1nc(-c2ccc(Cl)cc2)c2cc(C(=O)NCCCN3CCCC3)sc21	i	-88.7	?	?	23.1µM	?
C=CCC[C@@H](Cc1ccc(F)cc1)C(=O)OCCNC(=O)[C@@H](CC=C)CC(=O)N[C@@H](CO)Cc1ccccc1	i	i	i	i	i	?
O=C(CCc1ccccc1)N1CCC(n2cc(-c3nc(-c4ccccc4)no3)nn2)C1 (stereo unspecified)	i	nt	nt	nt	nt	nt
Cc1cc(N2C(=O)C(O)=C(C(=O)c3ccc(C)o3)C2c2ccc([N+](=O)[O-])cc2)no1 (stereo unspecified)	40µM	i	i	i	?	?
SMILES	12-LOX inh	IL-1B inflam inh	HT1080 IDH1KD tx	HT1080-NT tox	DT40 TDP1 no CPT	TDP1 cell CPT
COc1ccc(-c2c(C(F)(F)F)[nH]n3c(=O)cc(-c4ccccc4)nc23)cc1	11µM	nt	?	i	?	?
COc1ccc2c(c1)c(=O)oc1cc(OCC(=O)N3CCC(C)CC3)ccc12	nt	i	?	?	21µM	?
CCOCCCNS(=O)(=O)c1ccccc1	i	i	i	i[9.24 µM]	i	i
COc1ccc(CN2C[C@@]3(O)CC[C@@H](O)[C@@H](OC)[C@@H]3[C@@](C)(O)[C@@H]2CC=C(C)C)cc1	i	nt	nt	nt	nt	nt
CSc1nc(C)cc(Oc2ccccc2)n1	i	i	i	i	i	i
O=C(COC(=O)c1ncc(Cl)c(Cl)c1Cl)NC(=O)c1ccccc1	i	i	i	i	i	i
Cc1nc2ncnn2c(N2CCN(c3cccc(C(F)(F)F)c3)CC2)c1C	i	?	?	?	21µM	16µM
CCNc1nccc(N2CCC(CC(=O)N3CCN(c4ccccc4F)CC3)CC2)n1	i	nt	nt	nt	nt	nt
Cc1ccc(NS(=O)(=O)c2cc(NC(=O)C(C)Oc3ccccc3)ccc2C)c(C)c1 (stereo unspecified)	i	i	?	i	23µM	?
COc1ccc(CNC(=O)c2cc3cc(OC)ccc3oc2=O)cc1	i	i	?	i	12µM	18µM
COc1nc2nc(CCc3ccccc3)n(C)c2cc1-c1ccc(CO)cc1	i	nt	nt	nt	nt	nt
O=C(NCc1ccccn1)c1ccc(N2CC3CC(C2)[C@H]2CCCC(=O)N2C3)nc1 (stereo partly specified)	i	nt	nt	nt	nt	nt
O=C(O)CCn1ncc2cc(OCC3CCN(c4ncccn4)CC3)ccc21	i	nt	nt	nt	nt	nt
COc1ccc2c(c1)CCCN2C(=O)COc1ccc2ccc(=O)oc2c1	i	nt	nt	nt	nt	nt
COc1ccc(OCC(=O)Nc2cccc(-c3nc4cc(C)c(C)cc4o3)c2)cc1	i	nt	nt	nt	nt	nt
Cc1nc(N2CCN(S(=O)(=O)c3ccccc3C#N)CC2)c2c(-c3ccccc3)csc2n1	i	i	i	i	13µM	?
CC(C)CN(CC1CN(C(=O)c2ccccc2)CCO1)C(=O)c1cccc2ccccc12 (stereo unspecified)	i	nt	nt	nt	nt	nt
CCc1nc2ccccc2n1CCC(=O)N[C@H]1CCOC[C@H]1C1CCOCC1	i	nt	nt	nt	nt	nt
Cc1ccc(NC(=O)CN2CCCC2c2cccn2C)c(Br)c1 (stereo unspecified)	i	i	i	i	15µM	?
COC(=O)c1cnc(NC(=O)COc2cccc3ccccc23)s1	i	nt	nt	nt	nt	nt
CC(C)C1NCCc2c1sc1ccccc21 (stereo unspecified)	i	-50.2	i	i	?	i
CC(C)(C)OC(=O)N1CC(N2CCCCC2)C1	i[12.5 µM]	nt	nt	nt	nt	nt
C=CC[C@@H](CC(=O)N[C@H](CO)Cc1ccccc1)C(=O)N[C@@H](C)COC(=O)[C@@H](CC=C)Cc1ccc(F)cc1	i	i	i	i	18.4µM	?
CC1CN(S(=O)(=O)c2cccc(C(=O)Nc3ccccc3N3CCCC3)c2)CC(C)O1 (stereo unspecified)	i	i	i	i	12µM	?
O=C(CCc1nc2ccccc2s1)N1CCOc2ccc(CN3CCc4sccc4C3)cc2C1	i	nt	nt	nt	?	i[9.04 µM]
SMILES	12-LOX inh	IL-1B inflam inh	HT1080 IDH1KD tx	HT1080-NT tox	DT40 TDP1 no CPT	TDP1 cell CPT
O=C1CCN(S(=O)(=O)c2ccc3c(c2)OCCO3)CCCCCCN1	i	nt	nt	nt	nt	nt
N#CCc1ccc(NC(=O)CNc2cccc(Cl)c2F)cc1	i	nt	nt	nt	nt	nt
COc1ccc(N2CCOC3CCN(Cc4ccccn4)CC3C2=O)cc1 (stereo unspecified)	i	nt	nt	nt	nt	nt
COC1CCOC2(CCN(C(=O)c3cc(-c4ccccc4)n[nH]3)CC2)C1 (stereo unspecified)	i	nt	nt	nt	nt	nt
COc1cc(OC)cc(C(=O)N2CCCN(c3cc(-c4ccc(Br)cc4)[nH]n3)CC2)c1	i	nt	nt	nt	nt	nt
O=C(NCc1ccc(Cl)cc1)c1cc2ccc3cccnc3c2[nH]1	i	nt	nt	nt	?	i

From PubChem
